± gives the uncertainty stated by the source.
Assays:
FLX1 = assay: cell viability z-score within plate (CellTiter-Glo), mean of 3 biological replicates; higher = higher viability relative to plate (less growth inhibition); details: 2 µM; time (hr): 120
Description: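 FLX1 fibrolamellar carcinoma cells (DNAJB1-PRKACA fusion), 600 cells/well in 384-well plates, treated with a Selleck kinase inhibitor library (L1200) at 2 uM for 5 days (120 hr); viability by CellTiter-Glo. A z-score was computed within each plate and averaged over three biological replicates.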

[1] = tested on: FLX1 + dox-induced PRKAR1A G325D; assay: difference in log2 fold change of viability vs plate median (dox-induced PRKAR1A G325D minus uninduced); higher = compound less effective when PKA is inhibited; details: concentration: not stated (2 or 5 uM); 5 days
Description: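 For each plate a log2 fold change vs the plate median was derived, and the values without dox were subtracted from those with dox, averaged over three biological replicates.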

Compound: Cc1cc(Nc2cc(CN3CCOCC3)c3nc(C)c(Cc4ccc(Cl)cc4F)n3n2)n[nH]1
- cell viability z-score within plate (FLX1): 0.049 ± 0.54
- difference in log2 fold change of viability [1]: -1.14

Compound: Cc1nc(NC(=O)N2CCC[C@H]2C(N)=O)sc1-c1ccnc(C(C)(C)C(F)(F)F)c1 [Alpelisib (BYL719)]
- cell viability z-score within plate (FLX1): 0.524 ± 0.28
- difference in log2 fold change of viability [1]: 0.385

Compound: COc1cc2nccc(Oc3ccc(NC(=O)C4(C(=O)Nc5ccc(F)cc5)CC4)cc3)c2cc1OC [Cabozantinib malate (XL184)]
- cell viability z-score within plate (FLX1): 0.553 ± 0.015
- difference in log2 fold change of viability [1]: -0.77

Compound: O=C1c2ccc(Nc3ccc(F)cc3F)cc2CCc2ccc(OC[C@H](O)CO)cc21 [Skepinone-L]
- cell viability z-score within plate (FLX1): -1.21 ± 0.79
- difference in log2 fold change of viability [1]: 0.71

Compound: CCN1/C(=C/C(C)=O)Sc2ccc(OC)cc21
- cell viability z-score within plate (FLX1): -1.85 ± 0.92
- difference in log2 fold change of viability [1]: -0.074

Compound: Cn1ncc(Cl)c1-c1cc(C(=O)N[C@H](CN)Cc2ccc(F)c(F)c2)oc1Cl
- cell viability z-score within plate (FLX1): -0.657 ± 0.15
- difference in log2 fold change of viability [1]: -0.0579

Compound: CCCNC(=O)Nc1ccc(Oc2ncnc3cc(OC)c(OC)cc23)cc1Cl
- cell viability z-score within plate (FLX1): 0.704 ± 0.077
- difference in log2 fold change of viability [1]: -0.22

Compound: COc1cc2c(Nc3ccc(NC(=O)c4ccccc4)cc3)ncnc2cc1OCCCN1CCOCC1
- cell viability z-score within plate (FLX1): 0.281 ± 0.48
- difference in log2 fold change of viability [1]: 0.301

Compound: N#Cc1c(Oc2ccc(F)c(NC(=O)Cc3cccc(C(F)(F)F)c3)c2)ccc2nc(NC(=O)C3CC3)sc12
- cell viability z-score within plate (FLX1): 0.529 ± 0.94
- difference in log2 fold change of viability [1]: -0.168

Compound: O=C(Nc1cccc(Nc2ncc(Br)c(NCCc3cnc[nH]3)n2)c1)N1CCCC1
- cell viability z-score within plate (FLX1): 0.384 ± 0.1
- difference in log2 fold change of viability [1]: 0.799

Compound: Cc1cc(Nc2ncc(Cl)c(Nc3ccccc3S(=O)(=O)C(C)C)n2)c(OC(C)C)cc1C1CCNCC1 [Ceritinib (LDK378)]
- cell viability z-score within plate (FLX1): 0.337 ± 0.65
- difference in log2 fold change of viability [1]: 0.032

Compound: Cn1cc(-c2ccc3ncc(Cc4ccc5ncccc5c4)n3n2)cn1
- cell viability z-score within plate (FLX1): 0.137 ± 0.93
- difference in log2 fold change of viability [1]: -0.0241

Compound: CNC(=O)c1cc(Oc2ccc(NC(=O)Nc3cc(C(C)(C)C)nn3-c3ccc4ncccc4c3)c(F)c2)ccn1 [Rebastinib (DCC-2036)]
- cell viability z-score within plate (FLX1): 0.382 ± 0.34
- difference in log2 fold change of viability [1]: 0.37

Compound: Cc1cc2c(F)c(Oc3ncnn4cc(OC[C@@H](C)OC(=O)[C@H](C)N)c(C)c34)ccc2[nH]1
- cell viability z-score within plate (FLX1): 0.531 ± 0.22
- difference in log2 fold change of viability [1]: 0.461

Compound: CC[C@H](CO)Nc1nc(NCc2ccccc2)c2ncn(C(C)C)c2n1 [Roscovitine (Seliciclib,CYC202)]
- cell viability z-score within plate (FLX1): 0.283 ± 0.3
- difference in log2 fold change of viability [1]: 0.0426

Compound: COc1cc(CCc2cc(NC(=O)c3ccc(N4CC(C)NC(C)C4)cc3)n[nH]2)cc(OC)c1 (stereo not given)
- cell viability z-score within plate (FLX1): 1.18 ± 0.41
- difference in log2 fold change of viability [1]: -0.468

Compound: CO[C@H]1C[C@@H]2CC[C@@H](C)[C@@](O)(O2)C(=O)C(=O)N2CCCC[C@H]2C(=O)O[C@H]([C@H](C)C[C@@H]2CC[C@@H](OP(C)(C)=O)[C@H](OC)C2)CC(=O)[C@H](C)/C=C(\C)[C@@H](O)[C@@H](OC)C(=O)[C@H](C)C[C@H](C)/C=C/C=C/C=C/1C [Ridaforolimus (Deforolimus, MK-8669)]
- cell viability z-score within plate (FLX1): -0.102 ± 0.36
- difference in log2 fold change of viability [1]: 0.419

Compound: CCn1c(-c2nonc2N)nc2c(C#CC(C)(C)O)ncc(OC[C@H]3CCCNC3)c21
- cell viability z-score within plate (FLX1): -1.24 ± 0.86
- difference in log2 fold change of viability [1]: 0.00672

Compound: CCCCCCCCCCCCc1ccc(S(=O)(=O)Nc2nncs2)cc1
- cell viability z-score within plate (FLX1): 1.17 ± 0.77
- difference in log2 fold change of viability [1]: 0.132

Compound: COC(=O)Nc1ccc(-c2nc(N3CCOCC3)c3cnn(C4CCN(C(=O)OC)CC4)c3n2)cc1
- cell viability z-score within plate (FLX1): 0.411 ± 0.44
- difference in log2 fold change of viability [1]: 0.71

Compound: CNCc1ccc(-c2cc(-c3nc(-c4ccc(S(=O)(=O)C(C)C)cc4)cnc3N)on2)cc1
- cell viability z-score within plate (FLX1): 0.59 ± 0.39
- difference in log2 fold change of viability [1]: -0.00074

Compound: CN(C)CCCn1cc(C2=C(c3c[nH]c4ccccc34)C(=O)NC2=O)c2ccccc21
- cell viability z-score within plate (FLX1): -0.651 ± 0.3
- difference in log2 fold change of viability [1]: -0.243

Compound: CS(=O)(=O)CCNCc1ccc(-c2ccc3ncnc(Nc4ccc(OCc5cccc(F)c5)c(Cl)c4)c3c2)o1
- cell viability z-score within plate (FLX1): 0.842 ± 0.23
- difference in log2 fold change of viability [1]: 0.519

Compound: CNC(=O)c1nn(C)c2c1C(C)(C)Cc1cnc(Nc3ccc(N4CCN(C)CC4)cc3)nc1-2
- cell viability z-score within plate (FLX1): 0.949 ± 0.33
- difference in log2 fold change of viability [1]: 0.64

Compound: COCCOc1ccc2c(c1)ncn2-c1ccc2cccc(N3CCC(N)CC3)c2n1
- cell viability z-score within plate (FLX1): 0.546 ± 0.4
- difference in log2 fold change of viability [1]: -0.262

Compound: COc1ccc(S(=O)(=O)N(CCO)c2ccccc2CN(C)C/C=C/c2ccc(Cl)cc2)cc1 [KN-93 Phosphate]
- cell viability z-score within plate (FLX1): 0.23 ± 0.54
- difference in log2 fold change of viability [1]: 0.66

Compound: COc1cc(N2CCC(N(C)C)CC2)ccc1Nc1ncc(Cl)c(Nc2ccccc2P(C)(C)=O)n1
- cell viability z-score within plate (FLX1): 0.0333 ± 0.4
- difference in log2 fold change of viability [1]: -1.41

Compound: CC(C)(C)c1cnc(CSc2cnc(NC(=O)C3CCNCC3)s2)o1
- cell viability z-score within plate (FLX1): -1.06 ± 1.3
- difference in log2 fold change of viability [1]: 0.0393

Compound: OCCn1cc(-c2ccc3c(c2)CC/C3=N\O)c(-c2ccncc2)n1
- cell viability z-score within plate (FLX1): 0.788 ± 0.054
- difference in log2 fold change of viability [1]: 0.00993

Compound: N#Cc1c(O)c2c(-c3ccc(-c4ccccc4O)cc3)csc2[nH]c1=O
- cell viability z-score within plate (FLX1): 0.457 ± 0.29
- difference in log2 fold change of viability [1]: 0.134

Compound: CNC(=O)CN1CCC(Oc2cc3c(Nc4cccc(Cl)c4F)ncnc3cc2OC)CC1 [Sapitinib (AZD8931)]
- cell viability z-score within plate (FLX1): 0.472 ± 0.47
- difference in log2 fold change of viability [1]: -0.745

Compound: CCOC(=O)c1cnc2ccc(-c3cncc(NS(=O)(=O)c4ccccc4)c3)cn12
- cell viability z-score within plate (FLX1): 0.507 ± 0.62
- difference in log2 fold change of viability [1]: 0.663

Compound: COc1ccc2c(Oc3ccc(NC(=O)c4c(C)n(CC(C)(C)O)n(-c5ccccc5)c4=O)nc3)ccnc2c1
- cell viability z-score within plate (FLX1): 0.446 ± 0.46
- difference in log2 fold change of viability [1]: 0.00712

Compound: Cc1cc(C(=O)NOCCO)c(Nc2ccc(I)cc2F)n(C)c1=O
- cell viability z-score within plate (FLX1): 0.132 ± 0.35
- difference in log2 fold change of viability [1]: -0.818

Compound: Cc1c(CN2CCN(C(=O)[C@H](C)O)CC2)sc2c(N3CCOCC3)nc(-c3cnc(N)nc3)nc12 [Apitolisib (GDC-0980, RG7422)]
- cell viability z-score within plate (FLX1): 0.169 ± 0.42
- difference in log2 fold change of viability [1]: 0.628
